8 molecules from PubChem BioAssay (NCI) can be followed below.

This is part of a sample that, as a whole, favours compounds with a hit. Of some 83,000 tested, about 20% had one in any assay.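 Method: cells in 96-well plates; compound added at one concentration; 48 h incubation; percent growth measured; values under 10 scored active.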 A number with no mark means an inactive call. Active and inactive are the calls of the source.

What all share (experiment): NCI-60 one-dose screen, 48 h (100 = growth as untreated, 0 = no growth, -100 = all killed)
Holding throughout (settings): 10 µM unless noted

Experiment [1] deals with NCI-H23 lung.
In experiment [2] the test system is NCI-H226 lung.
The subject of experiment [3] is NCI-H322M lung.
For experiment [4], the system named is HOP-62 NSCLC.
For experiment [5], the system named is NCI-H460 lung.
The test system of experiment [6] is HOP-92 NSCLC.
Experiment [7] relates to NCI-H522 lung.
Experiment [8] relates to A549/ATCC NSCLC.
Experiment [9] deals with 786-0 renal.
Experiment [10] has as its system COLO 205 colon.
In experiment [11] the test system is DU-145 prostate.
Experiment [12] relates to K-562 leukemia.
Experiment [13] deals with MALME-3M melanoma.
Experiment [14] relates to MDA-MB-231 breast.
The test system of experiment [15] is RXF 393 renal.
Experiment [16] concerns SF-268 CNS.
In experiment [17] the test system is SF-295 CNS.
Experiment [18] has as its system SF-539 CNS.
Experiment [19] concerns UACC-257 melanoma.
In experiment [20] the test system is M14 melanoma.

Regarding `COc1ccc(OC)c(Nc2nnc(-c3ccc(Cl)cc3)o2)c1`, the growth in [1] was 75%; in [2], 93.8%; in [3], 56.9%; in experiment [4] it was 46.7%; in experiment [5], 18.8%; in experiment [6], 100%. Besides, the growth is 89.9% in experiment [7]; 44.7% in experiment [8]; 26.4% in experiment [9]; 99.1% in experiment [10]; 70% in experiment [11]; 83.5% in [12]. Further, the growth was 66.9% in experiment [13]; 85.6% in experiment [14]; 90.4% in [15]; 55.4% in [16]; 29.2% in experiment [17]; 50.7% in [18]. Further, the growth in experiment [19] is 104%; in experiment [20] it was 93.1%.

With `Cn1cccc1/C=C1\C(=O)Nc2ccccc21`, the growth was 66.9% in [1]; 104% in experiment [2]; 87.9% in experiment [3]; 86.8% in [4]; 89.1% in experiment [5]; 97.2% in experiment [6]. The growth is 101% in [7]; 101% in [8]; 96.6% in [9]; 121% in experiment [10]; 110% in experiment [11]; 98.9% in experiment [12]. In addition, the growth in experiment [13] was 94.8%; in experiment [14] it was 67.4%; in [15], 103%; in [16], 92.3%; in experiment [17], 100%; in [18], 99.5%. The growth in experiment [19] is 98%; in experiment [20], 96.6%.

On to `Cc1c2cnccc2c(C)c2c1c1cc(C3OCCCO3)ccc1n2C`, for which the growth is -31.9% (active) in experiment [1]; -4.43% (active) in experiment [2]; -2.25% (active) in [3]; -13% (active) in experiment [4]; 0.184% (active) in experiment [5]; -10.5% (active) in experiment [6]. The growth was -41.6% (active) in [7]; 2.33% (active) in experiment [8]; 11.8% in experiment [9]; -17.6% (active) in experiment [10]; 3.92% (active) in [11]; 3.75% (active) in experiment [12]. In addition, the growth in experiment [13] is -62.9% (active); in experiment [14] it was -26.1% (active); in experiment [15], -78.9% (active); in experiment [16], 1.29% (active); in experiment [17] it was 0.404% (active); in [18], -55.1% (active). For the same molecule, the growth was -25.8% (active) in experiment [19] and -79.8% (active) in experiment [20].

Take `NNC(=S)N/N=C/c1ccccn1`: the growth in experiment [1] is 30.9%; in experiment [2], 34.3%; in experiment [3] it was 46.2%; in [4], 13%; in experiment [5] it was 9.74% (active); in experiment [6], 21%. Further, the growth in experiment [7] was -14.3% (active); in experiment [8] it was 46.9%; in experiment [9], 24.4%; in experiment [10], 15%; in experiment [11] it was 34.5%; in [12], 19.4%. Besides, the growth in [13] is 54.3%; in experiment [14], 47.2%; in experiment [15] it was 25.2%; in experiment [16], 42.9%; in experiment [17], 33.5%; in [18] it was 11.2%. Further, the growth in experiment [19] was 45.7%; in experiment [20], 23.7%.

For `N=C(N)c1ccc(-c2ccc(-c3ccc(Cl)cc3)o2)o1`, the growth is 29% in [1]; 82.7% in [2]; 26.2% in experiment [3]; 52.4% in experiment [4]; -72.3% (active) in experiment [5]; 39.5% in experiment [6]. Besides, the growth in [7] is -2.55% (active); in experiment [8] it was -64.6% (active); in [9] it was 1.68% (active); in experiment [10], -78.6% (active); in experiment [11] it was -80.4% (active); in [12], -60% (active). Also, the growth in [13] was 90.6%; in experiment [14], -60.2% (active); in [15] it was 40.4%; in experiment [16], 17.9%; in experiment [17] it was 27.4%; in experiment [18] it was 74.1%. Further, the growth was 53.4% in experiment [19] and 19.7% in experiment [20].

In the case of `COc1cccc(Nc2ccnc3[nH]c4ccc([N+](=O)[O-])cc4c23)c1`, the growth is 64.5% in experiment [1]; 48.7% in experiment [2]; 84.3% in experiment [3]; 34.6% in [4]; 30.7% in experiment [5]; 31.5% in experiment [6]. Besides, the growth in experiment [7] was 30.4%; in experiment [8], 37%; in experiment [9], 25.7%; in experiment [10], 51.7%; in experiment [11] it was 76.9%; in [12], 19%. Further, the growth in [13] is 53%; in [14], 60.1%; in experiment [15], 33.5%; in experiment [16] it was 60.7%; in experiment [17] it was 45.5%; in experiment [18], 48.9%. Besides, the growth was 57.4% in [19] and 34% in experiment [20].

Take `CN(Cc1cnc2nc(N)nc(N)c2n1)c1c(Cl)cc(C(=O)NC(CCC(=O)O)C(=O)O)cc1Cl` (stereo not given): the growth in experiment [1] was 25.8%; in experiment [2] it was 67.5%; in experiment [3] it was 31.2%; in experiment [4] it was 23.8%; in experiment [5], 20.2%; in experiment [6], 15.4%. The growth is 24.5% in experiment [7]; 15.6% in experiment [8]; 12.7% in experiment [9]; 53% in experiment [10]; 23.8% in experiment [11]; 21.6% in experiment [12]. Also, the growth in [13] is 68.5%; in experiment [14] it was 68%; in experiment [15] it was 30.9%; in experiment [16] it was 28.4%; in [17], 2.98% (active); in [18] it was 21.4%. The growth in experiment [19] was 33.8%; in [20], 21.3%.

On to `Cc1[nH]c(/C=C/C(=O)c2ccc(C(F)(F)F)c(F)c2)c(C)c1C(=O)NCC(C)C`, for which the growth in experiment [1] was 101%; in [2], 98.2%; in experiment [3] it was 101%; in [4], 87.7%; in [5], 101%; in experiment [6], 108%. The growth was 99.4% in experiment [7]; 95.4% in experiment [8]; 103% in experiment [9]; 113% in experiment [10]; 101% in [11]; 101% in experiment [12]. Besides, the growth was 96.6% in [13]; 99.4% in experiment [14]; 93.8% in [15]; 95.8% in experiment [16]; 90.9% in experiment [17]; 96% in [18]. Also, the growth was 99.2% in experiment [19] and 104% in experiment [20].
